Legend:
Type in all cases: functional
Plasmodium falciparum [1] = test: GSK_TCMDC: Inhibition of Plasmodium falciparum 3D7 in whole red blood cells, using parasite LDH activity as an index of growth. Test compounds present at 2uM
Plasmodium falciparum [2] = test: GSK_TCMDC: Inhibition of Plasmodium falciparum Dd2 in whole red blood cells, using parasite LDH activity as an index of growth. Test compounds present at 2uM
HepG2 = test: GSK_TCMDC: Percent inhibition of human HepG2 cell line. Test compounds present at 10uM.

| SMILES | Inhibition (Plasmodium falciparum [1]) [%] | Inhibition (Plasmodium falciparum [2]) [%] | Inhibition (HepG2) [%] |
| --- | --- | --- | --- |
| CCCCCCCCCCS(=O)(=O)N[C@H](COCc1cccc(Oc2ccccc2)c1)COP(=O)([O-])OC.[Li+] | 87 | 0 | 0 |
| Cc1nc2nc(N)nc(N)c2c(C)c1Cc1ccc(Cl)cc1.Cl | 94 | 22 | 62 |
| O=C1COc2ccc3ccccc3c21 | 99 | 3 | 0 |
| COc1ccccc1CCNc1nc(C)cc(N[C@@H](CC(C)C)C(=O)NCc2cccs2)n1.O=C(O)C(F)(F)F | 96 | 31 | 20 |
| COc1ccc(NC(=O)[C@H](CC(C)C)Nc2ccnc(Nc3ccccc3)n2)cc1.O=C(O)C(F)(F)F | 92 | 32 | 0 |
| CCCc1ccc(S(=O)(=O)NC2CCN(c3ccnc(Nc4ccc(F)cc4)n3)C2)cc1 (stereo not drawn) | 95 | 56 | 40 |
| CN(C)CCOC(=O)C1(O)CCC2CC1C2(C)C.Cl (stereo not drawn) | 95 | 0 | 10 |
| CCN(CC)CCN(Cc1ccc(-c2ccc(C(F)(F)F)cc2)cc1)C(=O)Cn1c(CCc2cccc(F)c2F)nc(=O)c2cc(F)ccc21.O=C(O)C(O)C(O)C(=O)O | 98 | 45 | 15 |
| N#Cc1c(N2CCCCCC2)nc(N)c2c(N)nc3c(c12)CC(=O)N3c1ccc(F)cc1 | 97 | 91 | 0 |
| CCN(CC)CCCCOc1ccc2c(c1)C(=O)c1cc(OCCCCN(CC)CC)ccc1-2.Cl | 100 | 44 | 24 |
| Cc1cc(N(C)CCCN(C)C)nc(Nc2ccc(Cl)cc2)n1 | 100 | 79 | 7 |

— ChEMBL document CHEMBL1157539, “Thousands of chemical starting points for antimalarial lead identification” (Nature, 2010)
